By inhibition is commonly meant the change of the read-out against control, counted positive when it falls.

For this experiment, the target named is Hexose transporter 1 (Plasmodium falciparum) (UniProt O97467). Description: ST_JUDE_LEISH: Cytotoxicity at 2uM final concentration against transgenic Leishmania Mexicana promastigotes LmPfHT that are glucose transport deficient and complemented with the Plasmodium falciparum hexose transporter. Activity is measured by DNA content using SYBR green in vitro. Format: functional.
With `COc1cc(-c2cc(-c3ccc(S(C)(=O)=O)cc3)cnc2N)ccc1O`, the inhibition stood at 6.34%.

Turning to `CCn1c(-c2nonc2N)nc2cnc(Oc3cccc(NC(=O)c4ccc(OCCN(C(C)C)C(C)C)cc4)c3)cc21`, the inhibition amounted to 18.2%.

Take `O=C(Nc1cccc(CN2CCN(C(=O)c3cccc(Cl)c3)CC2)c1)c1ccco1`: the inhibition amounted to 0.58%.

`CC1(C)N=C(N)N=C(N)N1OCCCOc1cc(Cl)c(Cl)cc1Cl`: the inhibition came to 4.05%.

Consider `CCN(CC)CCN(Cc1ccc(-c2ccc(C(F)(F)F)cc2)cc1)C(=O)Cn1c(CCc2cccc(F)c2F)nc(=O)c2cc(C)ccc21`, for which the inhibition came out at 9.2%.

Regarding `CCN(CCCN1CCCCC1)c1cc(C)nc(Nc2ccc(C(F)(F)F)cc2)n1`, the inhibition worked out at 3.63%.

For `NCC1CCCN1Cc1cccc(-c2ccc(-c3nc4cc(C(F)(F)F)ccc4[nH]3)cc2)c1` (centres undefined), the inhibition was determined as 0.65%.

As to `Cc1cc(C(=O)CN2C(=O)NC(C)(c3ccc4ccccc4c3)C2=O)c(C)n1Cc1ccco1` (centres undefined), the inhibition was -1.11%.

With `Cc1cccc2nc(-c3ccc(-c4cccc(CN5CCC(CCN6CCCCC6)CC5)c4)s3)[nH]c12`, the inhibition came out at 0.87%.

For `COc1cc(C(=O)N2CCOC(CCN3CCc4c(c5ccccc5n4C)C3)(c3ccc(Cl)c(Cl)c3)C2)cc(OC)c1OC` (centres undefined), the inhibition came out at 0%.

Consider `COc1cc(C2Nc3ccc4ccccc4c3C3=C2C(=O)CC(C)(C)C3)ccc1Oc1ccc([N+](=O)[O-])cc1C#N` (centres undefined), for which the inhibition was 4.07%.

`COc1ccc2nccc(N3CCC(CCNCc4cc5c(cn4)OCCO5)CC3)c2c1`: the inhibition worked out at 8%.

Regarding `COc1nc(NCC(C)C)nc(Oc2ccc(=O)n(Cc3ccccc3)n2)n1`, the inhibition was 1.88%.

With `O=C(Nc1cccc(F)c1)N1CCC(CN2CCOC(c3ccccc3)(c3ccccc3)C2)CC1`, the inhibition came out at 4.01%.

Source of the values: ChEMBL document CHEMBL3433997, “St. Jude Leishmania screening dataset” (2016).
